# Source: PubChem BioAssay (NCI)
# About 79,000 compounds went through this panel and 15% of them were active in at least one assay; those are over-represented in the sample as a whole. Values without a mark were called inactive. Activity calls are given as the source filed them. Cut-off read from the data, not from the text of the source: active = growth inhibition above about 70%; inactive = the rest.
# Key:
# [1] = NCI Yeast Anticancer Drug Screen. Data for the wt1 strain (AID 149);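 note: 0% = growth of vehicle-treated wt1 cultures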; conditions: S. cerevisiae wt1 strain (SPY 50644) growth inhibition, stronger effect = higher value
# Summary of the method: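 wt1 yeast, compound-treated; % growth inhibition vs vehicle control.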
# [2] = NCI Yeast Anticancer Drug Screen. Data for the rad50EPP+ strain (AID 151);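 note: 0% = growth of vehicle-treated control cultures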; conditions: S. cerevisiae rad50 mutant strain, stronger effect = higher value
# Summary of the method: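 Yeast strain carrying rad50 alteration (rad50EPP+) exposed to compounds; growth inhibition measured relative to vehicle-treated controls.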
# [3] = NCI Yeast Anticancer Drug Screen. Data for the rad50 strain (AID 155);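 note: 0% = growth of vehicle-only cultures of the same strain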; conditions: S. cerevisiae rad50 strain growth inhibition, stronger effect = higher value
# Summary of the method: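 Genetically altered yeast (DNA repair pathway); compound treatment; growth inhibition vs vehicle ctrl.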
# [4] = NCI Yeast Anticancer Drug Screen. Data for the mec2-1 strain (AID 157); conditions: S. cerevisiae mec2-1 strain, stronger effect = higher value
# Summary of the method: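 mec2-1 yeast strain, carrying an alteration in DNA damage repair or cell cycle control, was exposed to compounds; growth inhibition was measured relative to vehicle-treated controls.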
# [5] = NCI Yeast Anticancer Drug Screen. Data for the rad14 strain (AID 159);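 note: 0% = growth of vehicle-treated control cultures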; conditions: S. cerevisiae rad14 strain growth inhibition, stronger effect = higher value
# Summary of the method: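 Test compounds were applied to a repair-deficient yeast strain. Its growth was then compared with that of cultures given vehicle alone, and inhibition was expressed relative to those controls.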
# [6] = NCI Yeast Anticancer Drug Screen. Data for the sgs1 mgt1 strain (AID 161);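 note: 0% = growth of cultures given vehicle only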; conditions: S. cerevisiae sgs1 mgt1 strain, stronger effect = higher value
# Summary of the method: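 Percent growth inhibition was derived by comparing compound-exposed mutant yeast with vehicle-exposed cultures. The strain carries alterations in DNA damage repair.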
# [7] = NCI Yeast Anticancer Drug Screen. Data for the CLN2oe strain (AID 163);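 note: 0% = growth of vehicle-only control cultures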; conditions: S. cerevisiae CLN2oe strain, stronger effect = higher value
# Summary of the method: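 Yeast cells carrying a defined cell-cycle control alteration were exposed to test compounds. Growth inhibition was scored against vehicle-treated control cultures.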
# [8] = NCI Yeast Anticancer Drug Screen. Data for the cln2 rad14 strain (AID 165);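 note: 0% = growth equal to vehicle treated cultures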; conditions: S. cerevisiae cln2 rad14 strain, stronger effect = higher value
# Summary of the method: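 Yeast carrying cln2 and rad14 alterations (cell cycle control and DNA damage repair) were exposed to compounds. Growth inhibition was measured against vehicle-treated controls.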
# [9] = NCI Yeast Anticancer Drug Screen. Data for the bub3 strain (AID 167); conditions: S. cerevisiae bub3 mutant strain, stronger effect = higher value
# Summary of the method: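 Yeast carrying a defined mutation is treated with each compound, and growth is compared with that of vehicle-exposed cells to give inhibition.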
# [10] = NCI Yeast Anticancer Drug Screen. Data for the wt2 strain (AID 169);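 note: 0% = growth of vehicle-treated yeast cultures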; conditions: S. cerevisiae wt2 strain growth inhibition, stronger effect = higher value
# Summary of the method: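 Yeast cells were exposed to test compounds, and growth inhibition was measured relative to vehicle-treated controls.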
# [11] = NCI Yeast Anticancer Drug Screen. Data for the mlh1 strain (AID 171);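 note: 0% = growth of vehicle-treated control cultures of the same strain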; conditions: S. cerevisiae mlh1 strain growth inhibition, stronger effect = higher value
# Summary of the method: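 Yeast carrying a defined genetic alteration in DNA damage repair or cell cycle control were exposed to test compounds. Growth inhibition was measured relative to vehicle-treated controls.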
# [12] = NCI Yeast Anticancer Drug Screen. Data for the sgs1 strain (AID 173);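 note: 0% = growth of vehicle-only control cultures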; conditions: S. cerevisiae sgs1 mutant, stronger effect = higher value
# Summary of the method: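 Yeast mutant strains carrying defined defects in DNA damage repair or cell cycle control were exposed to test compounds. Growth inhibition was scored against vehicle-treated controls.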
# [13] = NCI Yeast Anticancer Drug Screen. Data for the mlh1 rad18 strain (AID 175); conditions: S. cerevisiae mlh1 rad18 strain growth inhibition, stronger effect = higher value
# Summary of the method: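 Growth inhibition of the yeast strain was measured after compound exposure and expressed relative to vehicle-treated controls. The strain carries defined defects in DNA damage repair.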
# [14] = at 5.0 µM (retest, dose inferred, filed as 0.5)
# [15] = at 50.0 µM (retest, dose inferred, filed as 5.0)
smiles,measurement,setting,value
Cc1ccc(S(=O)(=O)N/N=C/c2c(O)ccc3ccccc23)cc1,growth inhibition,[1]; at 1.2 µM,-8%
same,growth inhibition,[1]; at 3.7 µM,-15%
same,growth inhibition,[1]; at 11.0 µM,37%
same,growth inhibition,[1]; at 33.0 µM,59%
same,growth inhibition,[1]; at 100.0 µM,84% (active)
same,growth inhibition,[2]; at 1.2 µM,-6%
same,growth inhibition,[2]; at 3.7 µM,3%
same,growth inhibition,[2]; at 11.0 µM,-16%
same,growth inhibition,[2]; at 33.0 µM,-8%
same,growth inhibition,[2]; at 100.0 µM,24%
same,growth inhibition,[3]; at 1.2 µM,19%
same,growth inhibition,[3]; at 3.7 µM,10%
same,growth inhibition,[3]; [14],36%
same,growth inhibition,[3]; at 11.0 µM,79% (active)
same,growth inhibition,[3]; at 33.0 µM,82% (active)
same,growth inhibition,[3]; [15],86% (active)
same,growth inhibition,[3]; at 50.0 µM,79.9% (active)
same,growth inhibition,[3]; at 100.0 µM,78% (active)
same,growth inhibition,[4]; at 1.2 µM,-1%
same,growth inhibition,[4]; at 3.7 µM,1%
same,growth inhibition,[4]; [14],53%
same,growth inhibition,[4]; at 11.0 µM,55%
same,growth inhibition,[4]; at 33.0 µM,66%
same,growth inhibition,[4]; [15],79% (active)
same,growth inhibition,[4]; at 50.0 µM,79.5% (active)
same,growth inhibition,[4]; at 100.0 µM,79% (active)
same,growth inhibition,[5]; at 1.2 µM,-14%
same,growth inhibition,[5]; at 3.7 µM,-14%
same,growth inhibition,[5]; at 11.0 µM,59%
same,growth inhibition,[5]; at 33.0 µM,73% (active)
same,growth inhibition,[5]; at 100.0 µM,83% (active)
same,growth inhibition,[6]; [14],-10%
same,growth inhibition,[6]; [15],91% (active)
same,growth inhibition,[7]; at 1.2 µM,-17%
same,growth inhibition,[7]; at 3.7 µM,8%
same,growth inhibition,[7]; at 11.0 µM,52%
same,growth inhibition,[7]; at 33.0 µM,58%
same,growth inhibition,[7]; at 100.0 µM,71% (active)
same,growth inhibition,[8]; [14],21%
same,growth inhibition,[8]; [15],89% (active)
same,growth inhibition,[9]; at 1.2 µM,17%
same,growth inhibition,[9]; at 3.7 µM,34%
same,growth inhibition,[9]; [14],37%
same,growth inhibition,[9]; at 11.0 µM,55%
same,growth inhibition,[9]; at 33.0 µM,70% (active)
same,growth inhibition,[9]; [15],85% (active)
same,growth inhibition,[9]; at 100.0 µM,77% (active)
same,growth inhibition,[10]; at 1.2 µM,-5%
same,growth inhibition,[10]; at 3.7 µM,-9%
same,growth inhibition,[10]; at 11.0 µM,43%
same,growth inhibition,[10]; at 33.0 µM,81% (active)
same,growth inhibition,[10]; at 100.0 µM,88% (active)
same,growth inhibition,[11]; at 1.2 µM,-30%
same,growth inhibition,[11]; at 3.7 µM,-42%
same,growth inhibition,[11]; at 11.0 µM,49%
same,growth inhibition,[11]; at 33.0 µM,56%
same,growth inhibition,[11]; at 100.0 µM,78% (active)
same,growth inhibition,[12]; at 1.2 µM,26%
same,growth inhibition,[12]; at 3.7 µM,42%
same,growth inhibition,[12]; at 11.0 µM,76% (active)
same,growth inhibition,[12]; at 33.0 µM,80% (active)
same,growth inhibition,[12]; at 100.0 µM,87% (active)
same,growth inhibition,[13]; [14],44%
same,growth inhibition,[13]; [15],64%
same,growth inhibition,[13]; at 50.0 µM,78.5% (active)
COc1ccc2c(C)cc(N/N=C/c3sccc3C)nc2c1,growth inhibition,[1]; at 1.2 µM,-30%
same,growth inhibition,[1]; at 3.7 µM,-32%
same,growth inhibition,[1]; at 11.0 µM,-15%
same,growth inhibition,[1]; at 33.0 µM,63%
same,growth inhibition,[1]; at 100.0 µM,66%
same,growth inhibition,[2]; at 1.2 µM,-11%
same,growth inhibition,[2]; at 3.7 µM,-10%
same,growth inhibition,[2]; at 11.0 µM,-4%
same,growth inhibition,[2]; at 33.0 µM,24%
same,growth inhibition,[2]; at 100.0 µM,21%
same,growth inhibition,[3]; at 1.2 µM,-15%
same,growth inhibition,[3]; at 3.7 µM,-25%
same,growth inhibition,[3]; [14],22%
same,growth inhibition,[3]; at 11.0 µM,23%
same,growth inhibition,[3]; at 33.0 µM,80% (active)
same,growth inhibition,[3]; [15],92% (active)
same,growth inhibition,[3]; at 50.0 µM,68.5%
same,growth inhibition,[3]; at 100.0 µM,73% (active)
same,growth inhibition,[4]; at 1.2 µM,-22%
same,growth inhibition,[4]; at 3.7 µM,-28%
same,growth inhibition,[4]; [14],12%
same,growth inhibition,[4]; at 11.0 µM,-8%
same,growth inhibition,[4]; at 33.0 µM,57%
same,growth inhibition,[4]; [15],92% (active)
same,growth inhibition,[4]; at 50.0 µM,50%
same,growth inhibition,[4]; at 100.0 µM,46%
same,growth inhibition,[5]; at 1.2 µM,-53%
same,growth inhibition,[5]; at 3.7 µM,-27%
same,growth inhibition,[5]; at 11.0 µM,-10%
same,growth inhibition,[5]; at 33.0 µM,35%
same,growth inhibition,[5]; at 100.0 µM,31%
same,growth inhibition,[6]; [14],19%
same,growth inhibition,[6]; [15],8%
same,growth inhibition,[6]; at 50.0 µM,80.3% (active)
same,growth inhibition,[7]; at 1.2 µM,-6%
same,growth inhibition,[7]; at 3.7 µM,-9%
same,growth inhibition,[7]; at 11.0 µM,0%
same,growth inhibition,[7]; at 33.0 µM,65%
same,growth inhibition,[7]; at 100.0 µM,56%
same,growth inhibition,[8]; [14],4%
same,growth inhibition,[8]; [15],-26%
same,growth inhibition,[8]; at 50.0 µM,45.8%
same,growth inhibition,[9]; at 1.2 µM,-11%
same,growth inhibition,[9]; at 3.7 µM,10%
same,growth inhibition,[9]; [14],13%
same,growth inhibition,[9]; at 11.0 µM,-7%
same,growth inhibition,[9]; at 33.0 µM,88% (active)
same,growth inhibition,[9]; [15],-26%
same,growth inhibition,[9]; at 50.0 µM,45.1%
same,growth inhibition,[9]; at 100.0 µM,82% (active)
same,growth inhibition,[10]; at 1.2 µM,13%
same,growth inhibition,[10]; at 3.7 µM,-6%
same,growth inhibition,[10]; at 11.0 µM,24%
same,growth inhibition,[10]; at 33.0 µM,78% (active)
same,growth inhibition,[10]; at 100.0 µM,73% (active)
same,growth inhibition,[12]; at 1.2 µM,-34%
same,growth inhibition,[12]; at 3.7 µM,-37%
same,growth inhibition,[12]; at 11.0 µM,14%
same,growth inhibition,[12]; at 33.0 µM,88% (active)
same,growth inhibition,[12]; at 100.0 µM,78% (active)
